12-LOX inh: inhibitors of human 12S-lipoxygenase ALOX12; Potency, µM (titrated, usually from 108 µM), without a hit: top-dose activity change, negative = inhibition, usual class: inhibitors; P18054; 580,000 compounds, 1.1% hits; AID 1671190; purified 12hLO, xylenol orange hydroperoxide absorbance
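Purified human 12hLO at 150 nM in 25 mM Hepes, 0.01% Triton X-100, pH 7.0, preincubated 15 min at room temperature with compound. Reaction started with 40 uM arachidonic acid, 30 min at room temperature. Hydroperoxide measured by Fe-xylenol orange, 573/405 nm absorbance ratio.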
VDR inhibitor: vitamin D3 receptor (human) inhibition | AID 504847 | P11473 | VDR-SRC2-3 peptide fluorescence polarization, 2 h | 400,000 compounds, 0.93% hits | Potency, µM, without a hit: max response, negative = inhibition, most hits filed as inhibitors
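FP read-out; VDR + SRC2-3 coactivator peptide; 23 nl compound by pintool; 2 h RT incubation; reagents held at 4 deg C, protected from light.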
PLK1 PBD block: PLK1 (human) polo-box domain binding inhibition | P53350 | Plk1 PBD binding of FITC phosphopeptide, fluorescence polarization | Potency, µM, inactives show max response, negative = inhibition, usual class: inhibitors | 360,000 compounds, 2.8% hits | AID 720504; also: series mostly up to about 57 µM; nearly all actives have a fitted effect of over 65% in size
Target sequence (P53350 whole entry, looked up, the tested form may be a part): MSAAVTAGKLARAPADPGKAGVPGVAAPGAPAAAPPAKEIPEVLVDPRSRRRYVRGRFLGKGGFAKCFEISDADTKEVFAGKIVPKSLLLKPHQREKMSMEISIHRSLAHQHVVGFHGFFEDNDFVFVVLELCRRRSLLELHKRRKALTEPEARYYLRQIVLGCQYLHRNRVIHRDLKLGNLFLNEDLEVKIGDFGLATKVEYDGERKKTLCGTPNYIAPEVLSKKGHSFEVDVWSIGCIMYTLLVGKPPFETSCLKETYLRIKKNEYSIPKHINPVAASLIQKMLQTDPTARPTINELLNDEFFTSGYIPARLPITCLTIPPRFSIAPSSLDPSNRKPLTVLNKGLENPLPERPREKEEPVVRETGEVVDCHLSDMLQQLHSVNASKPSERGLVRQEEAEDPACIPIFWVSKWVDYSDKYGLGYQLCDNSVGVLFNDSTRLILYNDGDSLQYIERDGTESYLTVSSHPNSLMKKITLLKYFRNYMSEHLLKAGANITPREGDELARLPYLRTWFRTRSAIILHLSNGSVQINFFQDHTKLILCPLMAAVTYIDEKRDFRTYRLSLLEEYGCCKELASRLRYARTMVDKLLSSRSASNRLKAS
Sfp PPTase inh: Sfp phosphopantetheinyl transferase inhibition | Q9F4F7 | Biochemical Sfp PPTase activity, qHTS | Potency, µM, for the others: largest response in the series, negative = inhibition, usual class: inhibitors | 310,000 compounds, 3.5% hits | AID 1490;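 also: the enzyme is Sfp with the accession as filed and its product quenches rhodamine fluorescence; 0% = enzyme reaction without inhibitor and -100% = no enzyme wells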
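Fluorescence-quenching assay: 15 nM Sfp-PPTase preincubated 15 min at room temperature with compound, then 5 uM rhodamine-CoA and 12.5 uM BHQ-2-labelled YbbR peptide added. Fluorescence (ex 525/em 598 nm) read at start and after 30 min; difference gives rate.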
* marks the source's active call; other numbers are inactive results; ? = inconclusive; nt = no result shown; ! = not active in a repeat; [ ] = remark or other dose. Only some compounds are listed: those with a hit (about 4.2% of all), similar ones and a draw of the others. Calls follow the shape of the dose curve; as a rule, active = well fitted curve in the direction sought with a large enough effect; inconclusive = small, poorly fitted or top-dose-only effect, or another doubt; inactive = no such curve, though single readings can be large; an effect the other way counts as inactive or inconclusive. Unless noted, % is scaled to controls: 0 for no effect and ±100 for the full control effect; potency is read from the fitted curve at half-maximal effect.

SMILES | 12-LOX inh | VDR inhibitor | PLK1 PBD block | Sfp PPTase inh
O=C(Nc1ccc(F)c(F)c1)c1ccccc1-c1ccccc1 | ? | ? | 0% | 1%
CCCCCCOc1ccc(C(=N)N(CCCC)CCCC)c2ccccc12 | nt | ? | nt | 18µM*
CC(C)CC(=O)NC1(C(F)(F)F)C(=O)Nc2c1c(=O)[nH]c(=O)n2-c1ccccc1 (configuration not stated) | 32µM* | -11% | nt | nt
CCCNC(=O)C1(c2ccc(NS(C)(=O)=O)cc2)CCCCC1 | 35% | nt | nt | nt
CC(=O)c1cc(NC(=O)c2ccc([N+](=O)[O-])cc2)c(=O)oc1C | 4% | 0% | -9% | 16µM*
Cc1cccc(NC(=S)N2CCOCC2)c1C | 5% | -7% | -1% | 71µM*
COc1ccc(-c2nc(C)nc3c2CN([S+](=O)([O-])c2cccc(OC)c2)CC3)cc1 | 2%[6.33 µM] | nt | nt | nt
O=C(Nc1cccs1)Nc1c(F)c(F)cc(F)c1F | -4% | -12% | -4% | 45µM*
O=S(=O)(NCc1ccccc1Cl)c1ccc(N2CCCCS2(=O)=O)cc1 | -13% | -11% | nt | nt
COc1cc(/C=C/C(=O)OCC(=O)Nc2cc(S(=O)(=O)N3CCCCC3)ccc2C)ccc1O | 2% | 5% | -10% | 15%
CC1(C)CC(=O)c2cnc(NC(=O)CSc3nc4ccccc4o3)nc2C1 | -20% | 13% | -8% | 71µM*
Cc1n[nH]c(=O)nc1NCC1CCCO1 (configuration not stated) | -1% | -10% | 27µM* | ?
CC(=O)c1ccc(NC(=O)c2noc(C)c2[N+](=O)[O-])cc1 | 5% | -6% | -5% | -1%
COc1ccc(C2=CC(=O)C[C@H](COCc3ccccc3)N(C(=O)OC(C)(C)C)O2)cc1 | -6% | -24% | -28% | nt
CC(=O)N1c2ccc(S(=O)(=O)NCCC(=O)NCc3ccc(N(C)C)cc3)cc2CC1C (configuration not stated) | -8% | ? | 11µM* | 7%
CC1(C)CC(=O)c2cnc(NC(=O)Cc3ccc(Cl)cc3)nc2C1 | -8% | -17% | 19µM* | 6%
Cc1cc(N/N=C/c2ccccc2O)c2ccccc2n1 | ? | 10% | 6% | -13%
CCCS(=O)(=O)N1CCCN(Cc2ccncc2)C(c2ccccc2)CC(=O)NCC1 (configuration not stated) | 23% | nt | nt | nt
CSc1ccc(/C=N/Nc2ccc(Cl)c(C(=O)O)c2)cc1 | ? | 4% | ? | 3%
COc1ccccc1-c1cc(C(=O)NC2CC2)c2cnn(C)c2n1 | -1%[6.33 µM] | nt | nt | nt
c1ccc2c(c1)nnn2Cc1nnc2sc(-c3ccncc3)nn12 | -22% | -12% | 32µM* | 40µM*
COc1ccc2nc3ccccc3nc2c1N | ? | ? | -21% | 4.5µM*
CC(C)(C)OC(=O)NCc1ccc(NC(=O)c2nc[nH]c2C(=O)Nc2cc(Br)ccc2F)cc1 | 6% | nt | -7% | nt
CC1(C)CC(=O)C(c2c[nH]c3ccccc23)C(=O)C1 | ? | 10% | ? | 79µM*
COc1cc2c(cc1OC)C(COc1ccc3c(C)cc(=O)oc3c1)N(C(=O)c1cc(Cl)ccc1OC)CC2 (configuration not stated) | -1% | -13% | nt | nt
SMILES | 12-LOX inh | VDR inhibitor | PLK1 PBD block | Sfp PPTase inh
O=C(c1cccs1)N1CCN(C2CCN(Cc3ccccc3)CC2)CC1 | -24% | 14% | -3% | 20%
CCS(=O)(=O)N1Cc2ccccc2CC1C(=O)NCc1cccc(OC)c1 (configuration not stated) | -12% | -3% | -2% | -3%
O=C(c1ccc(Cl)c(S(=O)(=O)N2CCCCC2)c1)N1CCN(c2ccccc2)CC1 | 15% | -4% | -4% | 6%
N#CCCSc1ccccc1NC(=O)c1ccc(S(=O)(=O)N2CCCC2)cc1 | nt | nt | nt | 5.6µM*
CC(=O)Nc1ccc(-n2nnnc2SCC(=O)Nc2cccc(NC(=O)c3ccco3)c2)cc1 | -2% | 24% | -14% | 50µM*
N#CCC(=O)N/N=C/c1cn(Cc2ccc(Cl)cc2Cl)c2ccccc12 | 455% | 2% | -1% | -7%
Cc1nn(C)c(C)c1S(=O)(=O)N1CCC(C(=O)NC2CCCc3ccccc32)CC1 (configuration not stated) | -10% | -15% | 27µM* | 10%
COc1ccc(Cn2c(=O)[nH]c3cc(C(=O)Nc4ccccc4C)ccc32)cc1 | 30% | 10% | -11% | -10%
Cc1ccccc1OCC(=O)Nc1ccc2[nH]ncc2c1 | 42% | 3% | -2% | 6%
OC1(c2nc(Nc3ccc(Oc4ccccc4)cc3)n[nH]2)CCOCC1 | 2%[176 µM] | nt | nt | nt
CC(Oc1ccc(F)cc1)C(=O)N(CCC1=CCCCC1)c1c(N)n(Cc2ccccc2)c(=O)[nH]c1=O (configuration not stated) | -8% | -1% | -1% | nt
CC1=NOC(=O)/C1=C/c1ccc(O)c(Br)c1 | ? | ? | ? | -29%
CC(C)c1ccc(C2CC(c3ccc(Br)cc3)=NN2C(N)=S)cc1 (configuration not stated) | 45µM* | 11% | -3% | 5%
CCOC(=O)c1c(-c2cccc([N+](=O)[O-])c2)csc1NC(=O)C1CC1 | 0% | 3% | -12% | -6%
O=C(O)CNS(=O)(=O)c1ccc2c3c(cccc13)C(=O)N2 | 15% | -20% | -10% | -1%
CCN1CCCC1CN=Cc1c(O)n(-c2ccccc2)c(=O)c2ccccc12 (configuration not stated) | 0% | 4% | -9% | 11%
CSCCC(NC(=O)COc1ccccc1)C(=O)N1CCCCCC1 (configuration not stated) | 238% | -14% | -4% | nt
CC(=O)c1cccc(OCC(O)CN2CCN(S(=O)(=O)c3c(F)cccc3F)CC2)c1 (configuration not stated) | 9% | -26% | 19µM* | ?
CCCOc1ccc(/C(O)=C2/C(=O)C(=O)N(CCOC)C2c2cccnc2)cc1 (configuration not stated) | 0% | nt | nt | -2%
O=C(N=Nc1c(O)[nH]c2ccccc12)c1cccc(S(=O)(=O)Nc2ccccc2Cl)c1 | -1% | -22% | 30µM* | ?
COc1cccc(CN2CCN(C(=O)c3cccc(OC)c3)CC2)c1 | ? | -3% | -1% | 79µM*
O=C(O)c1ccc(Nc2cc(Cl)c3nonc3c2[N+](=O)[O-])cc1 | ? | 20µM* | 4.7µM* | 35µM*
O=c1ccc(NS(=O)(=O)c2ccccc2Cl)cn1Cc1ccc(Cl)c(Cl)c1 | ? | 16µM* | -6% | 15%
Cc1ccc(/C=C2/C(=O)ON=C2c2ccccc2)o1 | 10µM* | 23% | 0.67µM* | 14µM*
CC(=O)Nc1ccc2nc(CN3CCN(CC=C(C)C)C(CCO)C3)ccc2c1 (configuration not stated) | -2% | 1% | -15% | -4%
SMILES | 12-LOX inh | VDR inhibitor | PLK1 PBD block | Sfp PPTase inh
O=C1c2ccccc2NC(c2ccc(-c3ccc(F)cc3)o2)N1O (configuration not stated) | 40µM* | ? | nt | nt
O=C(NC1CCOC2(CCOCC2)C1)c1cn(CCN2CCNCC2)nn1 (configuration not stated) | 22µM* | nt | nt | nt
CCSc1nc(O)cc(=O)[nH]1 | -4% | -6% | 0% | 19%
CN1CCN(C(=S)NC(=O)c2ccc(S(=O)(=O)N3CCOCC3)cc2)CC1 | ? | -17% | ? | 45µM*
Cc1nc2c3cc(F)ccc3n(Cc3ccc(F)cc3)c2s1 | -2% | ? | -21% | ?
N=C1/C(=C\c2coc3ccccc3c2=O)C(=O)N=C2SC(c3ccncc3)=NN12 | ? | 28µM* | 23% | -19%
CCCCCCCCCCCCC(=O)N1CCCC[C@H]1CNC(=O)[C@@H](N)CCCCN | ? | 29% | nt | 50µM*

Screening data from PubChem.
